In PubChem BioAssay (NCATS):
Results filed as inconclusive are left out. Unmarked numbers belong to inactive results. Calls of active or inactive are those of the source. The call rests on the fitted dose curve; in most records, active means well fitted curve in the direction sought with a large enough effect; inconclusive means small, poorly fitted or top-dose-only effect, or another doubt; inactive means no such curve, though single readings can be large; an effect the other way counts as inactive or inconclusive.

Experiments:
[1] = Quantitative High-Throughput drug screen in 47 multiple myeloma cell lines against the NCATS MIPE library collection: NCIH929_DSMZ cell viability assay (AID 1918978); further: nearly all actives have a fitted effect of over 35% in size
Method in brief: (§1)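 500 cells/well; MIPE 4.0 drugs pin-transferred; 48 h, 37C, 5% CO2. CellTiter-Glo, 5 min RT, luminescence. Controls: DMSO 100%, media 0%.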

[2] = Quantitative High-Throughput drug screen in 47 multiple myeloma cell lines against the NCATS MIPE library collection: OCIMY1_PLB cell viability assay (AID 1918979); further: nearly all actives have a fitted effect of over 35% in size;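 on viability: 100% = DMSO-only wells and 0% = cell-free media-only wells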
Method in brief: as §1

[3] = Quantitative High-Throughput drug screen in 47 multiple myeloma cell lines against the NCATS MIPE library collection: MM1S_ATCC cell viability assay (AID 1918980); further: nearly all actives have a fitted effect of over 45% in size
Method in brief: as §1

[4] = Quantitative High-Throughput drug screen in 47 multiple myeloma cell lines against the NCATS MIPE library collection: MM1R_ATCC cell viability assay (AID 1918981); further: nearly all actives have a fitted effect of over 35% in size
Method in brief: as §1

[5] = Quantitative High-Throughput drug screen in 47 multiple myeloma cell lines against the NCATS MIPE library collection: KMS28PE_JCRB cell viability assay (AID 1918983); further: nearly all actives have a fitted effect of over 35% in size
Method in brief: as §1

[6] = Quantitative High-Throughput drug screen in 47 multiple myeloma cell lines against the NCATS MIPE library collection: L363_DSMZ cell viability assay (AID 1918984); further: nearly all actives have a fitted effect of over 40% in size
Method in brief: as §1

[7] = Quantitative High-Throughput drug screen in 47 multiple myeloma cell lines against the NCATS MIPE library collection: OCIMY7_PLB cell viability assay (AID 1918987); conditions: OCI-MY7 myeloma viability, CellTiter-Glo ATP, 48 h; viability (% of DMSO): at 45.8 µM (top of the series); further: nearly all actives have a fitted effect of over 65% in size
Method in brief: as §1

[8] = Quantitative High-Throughput drug screen in 47 multiple myeloma cell lines against the NCATS MIPE library collection: OCIMY5_PLB cell viability assay (AID 1918988); further: nearly all actives have a fitted effect of over 65% in size
Method in brief: as §1

[9] = Quantitative High-Throughput drug screen in 47 multiple myeloma cell lines against the NCATS MIPE library collection: OPM1_PLB cell viability assay (AID 1918989); further: nearly all actives have a fitted effect of over 40% in size
Method in brief: as §1

[10] = Quantitative High-Throughput drug screen in 47 multiple myeloma cell lines against the NCATS MIPE library collection: U266_ATCC cell viability assay (AID 1919864); further: nearly all actives have a fitted effect of over 35% in size
Method in brief: as §1

[11] = Quantitative High-Throughput drug screen in 47 multiple myeloma cell lines against the NCATS MIPE library collection: XG6_PLB cell viability assay (AID 1919865); further: nearly all actives have a fitted effect of over 40% in size
Method in brief: as §1

[12] = Quantitative High-Throughput drug screen in 47 multiple myeloma cell lines against the NCATS MIPE library collection: XG1_PLB cell viability assay (AID 1919866); further: nearly all actives have a fitted effect of over 35% in size
Method in brief: as §1

[13] = Quantitative High-Throughput drug screen in 47 multiple myeloma cell lines against the NCATS MIPE library collection: VP6_DJ cell viability assay (AID 1919867); further: nearly all actives have a fitted effect of over 40% in size
Method in brief: as §1

[14] = Quantitative High-Throughput drug screen in 47 multiple myeloma cell lines against the NCATS MIPE library collection: UTMC2_PLB cell viability assay (AID 1919868); conditions: CellTiter-Glo ATP luminescence, 48 h; viability (% of DMSO control): at 45.8 µM (top of the series); further: nearly all actives have a fitted effect of over 55% in size
Method in brief: as §1

[15] = Quantitative High-Throughput drug screen in 47 multiple myeloma cell lines against the NCATS MIPE library collection: PE2_PLB cell viability assay (AID 1919869); further: nearly all actives have a fitted effect of over 35% in size
Method in brief: as §1

[16] = Quantitative High-Throughput drug screen in 47 multiple myeloma cell lines against the NCATS MIPE library collection: PCM6_Riken cell viability assay (AID 1919870); further: nearly all actives have a fitted effect of over 30% in size
Method in brief: as §1

[17] = Quantitative High-Throughput drug screen in 47 multiple myeloma cell lines against the NCATS MIPE library collection: RPMI8226_ATCC cell viability assay (AID 1919871); further: nearly all actives have a fitted effect of over 30% in size
Method in brief: as §1

[18] = Quantitative High-Throughput drug screen in 47 multiple myeloma cell lines against the NCATS MIPE library collection: LP1_DSMZ cell viability assay (AID 1918982); further: nearly all actives have a fitted effect of over 35% in size
Method in brief: as §1

[19] = Quantitative High-Throughput drug screen in 47 multiple myeloma cell lines against the NCATS MIPE library collection: KMS34_JCRB cell viability assay (AID 1918985); further: nearly all actives have a fitted effect of over 40% in size
Method in brief: as §1

[20] = Quantitative High-Throughput drug screen in 47 multiple myeloma cell lines against the NCATS MIPE library collection: SKMM1_PLB cell viability assay (AID 1919863); conditions: SKMM1 myeloma viability, CellTiter-Glo ATP, 48 h; viability: stronger effect = lower value; further: nearly all actives have a fitted effect of over 35% in size
Method in brief: as §1
Potency means the concentration at half of the fitted maximal effect.

CN(C)Cc1cccc(N=C(c2ccccc2)c2c(O)[nH]c3cc(C(=O)N(C)C)ccc23)c1
Potency [1]: 18.7 µM (active)
Potency [2]: inactive
Potency [3]: 16.6 µM (active)
Potency [4]: 4.69 µM (active)
Potency [5]: 18.7 µM (active)
Potency [6]: 8.33 µM (active)
Potency [7]: 0.935 µM (active)
Potency [8]: 10.5 µM (active)
Potency [9]: 18.7 µM (active)
Potency [10]: 18.7 µM (active)
Potency [11]: 18.7 µM (active)
Potency [12]: 16.6 µM (active)
Potency [13]: 13.2 µM (active)
Potency [14]: 16.6 µM (active)
Potency [15]: 20.9 µM (active)
Potency [16]: 10.5 µM (active)
Potency [17]: 10.5 µM (active)

CC(=O)N(C)C1(c2ccccc2)CCN(CCC[C@]2(c3ccc(Cl)c(Cl)c3)CCCN(C(=O)c3ccccc3)C2)CC1
Potency [1]: 11.8 µM (active)
Potency [2]: 26.4 µM (active)
Potency [3]: 20.9 µM (active)
Potency [4]: 23.5 µM (active)
Potency [18]: 26.4 µM (active)
Potency [5]: 20.9 µM (active)
Potency [6]: 5.9 µM (active)
Potency [7]: 14.8 µM (active)
Potency [8]: 18.7 µM (active)
Potency [10]: 23.5 µM (active)
Potency [11]: 8.33 µM (active)
Potency [12]: 14.8 µM (active)
Potency [13]: 13.2 µM (active)
Potency [15]: 20.9 µM (active)
Potency [16]: 13.2 µM (active)
Potency [17]: 23.5 µM (active)

CC[C@@]1(O)C[C@H](O[C@H]2C[C@H](N(C)C)[C@H](O[C@H]3C[C@H](O)[C@H](O[C@H]4CCC(=O)[C@H](C)O4)[C@H](C)O3)[C@H](C)O2)c2c(cc3c(c2O)C(=O)c2c(O)cccc2C3=O)[C@@H]1C(=O)OC
Potency [1]: 0.264 µM (active)
Potency [2]: 1.66 µM (active)
Potency [3]: 0.187 µM (active)
Potency [4]: 0.209 µM (active)
Potency [18]: 1.05 µM (active)
Potency [5]: 0.418 µM (active)
Potency [19]: 2.09 µM (active)
Potency [7]: 0.372 µM (active)
Potency [8]: 0.0935 µM (active)
Potency [20]: 0.833 µM (active)
Potency [10]: 0.418 µM (active)
Potency [11]: 0.296 µM (active)
Potency [12]: 0.132 µM (active)
Potency [13]: 0.59 µM (active)
Potency [14]: 0.187 µM (active)
Potency [15]: 0.526 µM (active)
Potency [16]: 1.05 µM (active)
Potency [17]: 0.296 µM (active)

CCc1ccc(OCc2ccccc2C(=O)Nc2ccc3nc(C)cc(N)c3c2)cc1
Potency [1]: 1.05 µM (active)
Potency [2]: 8.33 µM (active)
Potency [3]: 4.69 µM (active)
Potency [4]: 3.32 µM (active)
Potency [18]: 8.33 µM (active)
Potency [5]: 8.33 µM (active)
Potency [6]: 1.18 µM (active)
Potency [19]: 7.43 µM (active)
Potency [7]: 1.05 µM (active)
Potency [8]: 7.43 µM (active)
Potency [9]: 1.32 µM (active)
Potency [20]: 6.62 µM (active)
Potency [10]: 5.9 µM (active)
Potency [11]: 1.05 µM (active)
Potency [12]: 1.48 µM (active)
Potency [13]: 1.32 µM (active)
Potency [14]: 3.32 µM (active)
Potency [15]: 2.35 µM (active)
Potency [16]: 1.18 µM (active)
Potency [17]: 6.62 µM (active)

CCOC1OC(=O)C[C@H]1NC(=O)[C@@H]1CCCN1C(=O)[C@@H](NC(=O)c1ccc(N)c(Cl)c1)C(C)(C)C (some centres undefined)
Potency [1]: inactive
Potency [2]: inactive
Potency [3]: 26.4 µM (active)
Potency [4]: inactive
Potency [18]: inactive
viability (% of DMSO) [7]: 164% (active)
Potency [8]: inactive
Potency [9]: inactive
viability [20]: 129%
Potency [11]: inactive
Potency [12]: inactive
Potency [15]: inactive
Potency [16]: inactive
